# According to PubChem BioAssay (Tox21):
# Records with an inconclusive call do not appear. Where a call stands in place of a potency, no number is given. A number with no mark means an inactive call. Calls of active or inactive are those of the source. Unless noted, calls follow the shape of the full dose curve.
# What was measured:
# [1] = qHTS assay to identify small molecule agonists of the vitamin D receptor (VDR) signaling pathway - cell viability counter screen (AID 743224; active = well fitted curve in the direction sought with a large enough effect in the repeat runs; an effect the other way counts as inactive or inconclusive; also: nearly all actives have a fitted effect of over 50% in size; also: potency is read from the fitted curve at half-maximal effect; as to activity change, negative = cytotoxicity: series mostly up to about 63 µM)
# Procedure, shortened: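 VDR-bla cells, 4 h after plating, exposed to compounds for 16 h at 37C; viability then read in the same wells as CellTiter-Glo luminescence after 30 min at room temperature, following the bla FRET read.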
# [2] = qHTS assay to identify small molecule antagonists of the vitamin D receptor (VDR) signaling pathway - cell viability counter screen (AID 743225; active = well fitted curve in the direction sought with a large enough effect in the repeat runs; an effect the other way counts as inactive or inconclusive; also: nearly all actives have a fitted effect of over 50% in size; also: potency is read from the fitted curve at half-maximal effect)
# Procedure, shortened: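 Cytotoxicity toward the VDR-bla HEK 293T line was scored by ATP-based CellTiter-Glo luminescence, read in the wells already used for the beta-lactamase readout after 16 h compound treatment under 3 nM 1-alpha,25-dihydroxyvitamin D3 stimulation.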
# [3] = qHTS assay to identify small molecule agonists of the NFkB signaling pathway - cell viability counter screen (AID 1159515); also: nearly all actives have a fitted effect of over 55% in size; also: potency is read from the fitted curve at half-maximal effect; as to activity, negative = cytotoxic: series mostly up to about 61 µM
# Procedure, shortened: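 NFkB-bla ME-180 cells, 2,000/well, plated overnight at 37 C; compound added for 5 hr at 37 C. Viability read in the same wells as the bla reporter, by CellTiter-Glo luminescence after 30 min at room temperature.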
# [4] = qHTS assay to identify small molecule agonists of the endoplasmic reticulum stress response signaling pathway (AID 1159516; active = well fitted activation curve with a large enough effect in the signal ratio in the repeat runs, not every such curve was filed as active; the % refers to the signal ratio)
# Procedure, shortened: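 CellSensor ESRE-bla HeLa cells, 1,500 per well, plated overnight, then exposed to compounds for 5 hr at 37 C. Beta-lactamase reporter read with LiveBLAzer B/G FRET substrate after 2 hr at room temperature, 405 nm excitation, 460 and 530 nm emission.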
# [5] = qHTS assay to identify small molecule antagonists of the retinoid-related orphan receptor gamma (ROR-gamma) signaling pathway - cell viability counter screen (AID 1159520; active = well fitted curve in the direction sought with a large enough effect in the repeat runs; an effect the other way counts as inactive or inconclusive; also: nearly all actives have a fitted effect of over 50% in size; also: potency is read from the fitted curve at half-maximal effect)
# Procedure, shortened: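 Tet-on ROR gamma CHO cells (1,000/well) were plated 4 hr, given compounds in DMSO for 2 hr at 37 C, then induced with 1 uM final doxycycline for 16 hr. Viability was read as ATP by CellTiter-Glo luminescence after 30 min.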
# [6] = qHTS assay to identify small molecule agonists of the AP-1 signaling pathway - cell viability counter screen (AID 1159525); also: nearly all actives have a fitted effect of over 55% in size; also: potency is read from the fitted curve at half-maximal effect
# Procedure, shortened: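 ME-180 AP-1-bla, 2500 cells/well, Opti-MEM + 0.5% dialyzed FBS; overnight 37 °C; cpd 15-pt titration, 5 h 37 °C; CellTiter-Glo 30 min RT; luminescence read; normalised to TOAB and DMSO controls.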
# [7] = qHTS assay to identify small molecule agonists of the AP-1 signaling pathway (AID 1159526)
# [8] = molecular target: Retinoic acid receptor RXR-alpha (Homo sapiens) (UniProt P19793); experiment: qHTS assay to identify small molecule agonists of the RXR signaling pathway (AID 1159527); also: nearly all actives have a fitted effect of over 35% in size
# Retinoic acid receptor RXR-alpha (Homo sapiens), sequence (P19793 whole entry, looked up): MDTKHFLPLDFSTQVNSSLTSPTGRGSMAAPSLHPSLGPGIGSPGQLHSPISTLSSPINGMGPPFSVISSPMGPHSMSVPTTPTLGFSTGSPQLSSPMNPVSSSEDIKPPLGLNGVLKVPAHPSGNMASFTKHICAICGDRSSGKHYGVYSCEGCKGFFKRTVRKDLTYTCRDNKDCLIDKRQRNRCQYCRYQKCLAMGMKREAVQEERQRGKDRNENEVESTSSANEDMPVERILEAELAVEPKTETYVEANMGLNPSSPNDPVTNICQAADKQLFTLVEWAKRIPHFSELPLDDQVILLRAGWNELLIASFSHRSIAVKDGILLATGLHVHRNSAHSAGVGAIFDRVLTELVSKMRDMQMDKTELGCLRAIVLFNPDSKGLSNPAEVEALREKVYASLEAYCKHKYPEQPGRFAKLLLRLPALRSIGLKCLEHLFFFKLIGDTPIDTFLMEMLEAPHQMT
# Procedure, shortened: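 Reporter activation is measured as beta-lactamase activity via FRET substrate cleavage (emission 460/530 nm) in HEK 293T cells expressing an RXR-alpha-driven bla construct, following 16 hr compound exposure at 37 C.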
# [9] = qHTS assay to identify small molecule agonists of the endoplasmic reticulum stress response signaling pathway - cell viability counter screen (AID 1159517);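 also: HeLa cells carrying an ER stress response element beta-lactamase reporter; series mostly up to about 61 µM; nearly all actives have a fitted effect of over 50% in size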
# Procedure, shortened: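 Luminescence readout: CellTiter-Glo, 30 min RT, same wells as the ESRE-bla reporter read. HeLa ESRE-bla, 1,500 cells/well, o/n 37 C; cpd 5 hr 37 C/5% CO2.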
# [10] = molecular target: Nuclear receptor ROR-gamma (Homo sapiens) (UniProt P51449); experiment: qHTS assay to identify small molecule antagonists of the retinoid-related orphan receptor gamma (ROR-gamma) signaling pathway (AID 1159521; active = well fitted curve in the direction sought with a large enough effect in the repeat runs; an effect the other way counts as inactive or inconclusive; also: nearly all actives have a fitted effect of over 50% in size; also: potency is read from the fitted curve at half-maximal effect)
# Procedure, shortened: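 Readout: ONE-Glo luciferase luminescence, 30 min at room temperature. System: Tet-on RORγ CHO, RORE-LUC. Sequence: compound 2 h, doxycycline 1 uM final, 16 h at 37 C.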
smiles,measurement,setting,value
CC1=CC=C(C(C)C)CC1,Potency,[1],inactive
same,Potency,[2],inactive
same,Potency,[3],inactive
same,Potency,[4],inactive
same,Potency,[5],inactive
same,Potency,[6],inactive
same,Potency,[7],inactive
same,Potency,[8],inactive
COS(=O)(=O)C(F)(F)F,Potency,[2],inactive
same,Potency,[3],inactive
same,Potency,[4],inactive
same,Potency,[5],inactive
same,Potency,[6],inactive
same,Potency,[8],inactive
COc1ccnc(CS(=O)c2nc3ccc(OC(F)F)cc3[nH]2)c1OC (configuration not stated),Potency,[1],inactive
same,Potency,[2],inactive
same,Potency,[3],inactive
same,Potency,[4],inactive
same,Potency,[5],inactive
same,Potency,[6],inactive
same,Potency,[7],inactive
same,Potency,[8],inactive
CCCCCCCCCCCCCCCCCCOS(=O)(=O)O,Potency,[1],54.9 µM (active)
same,Potency,[3],43.6 µM (active)
same,Potency,[4],inactive
same,Potency,[5],inactive
same,Potency,[6],38.9 µM (active)
COCC(C)OC(C)=O (configuration not stated),Potency,[1],inactive
same,Potency,[2],inactive
same,Potency,[3],inactive
same,Potency,[4],inactive
same,Potency,[5],inactive
same,Potency,[6],inactive
same,Potency,[7],inactive
same,Potency,[8],inactive
C[Si](C)(CCCN)O[Si](C)(C)CCCN,Potency,[1],inactive
same,Potency,[2],inactive
same,Potency,[3],inactive
same,Potency,[9],inactive
same,Potency,[5],inactive
same,Potency,[10],inactive
same,Potency,[7],inactive
same,Potency,[8],inactive
CCc1c(C(=O)NN2CCCCC2)nn(-c2ccc(Cl)cc2Cl)c1-c1ccc(Br)cc1,Potency,[2],inactive
same,Potency,[3],inactive
same,Potency,[4],inactive
same,Potency,[10],54.5 µM (active)
same,Potency,[6],inactive
same,Potency,[7],inactive
Cn1c(=O)cc(Oc2ccc(F)cc2F)c2cnc(NCC(C)(C)O)nc21,Potency,[2],inactive
same,Potency,[3],inactive
same,Potency,[4],inactive
same,Potency,[5],inactive
same,Potency,[6],inactive
same,Potency,[7],inactive
Clc1ccc2c(c1)CCc1cccnc1C2=C1CCNCC1,Potency,[3],inactive
same,Potency,[9],inactive
same,Potency,[5],inactive
same,Potency,[10],inactive
same,Potency,[7],inactive
C/C(=C(\CCOP(=O)(O)O)SC(=O)c1ccccc1)N(C=O)Cc1cnc(C)nc1N,"activity change, negative = cytotoxicity",[1],-3.71% [at 5.95 µM]
same,"viability change, negative = cytotoxic",[2],2.62% [at 6.95 µM]
same,"activity, negative = cytotoxic",[3],2.97% [at 6.95 µM]
same,"activity change, negative = cytotoxicity",[9],8.35% [at 6.95 µM]
same,"activity, negative = cytotoxicity",[5],-0.156% [at 8.39 µM]
same,"viability change, negative = cytotoxic",[6],-3.18% [at 6.97 µM]
same,activation,[7],-6.29% [at 6.97 µM]
same,activation,[8],7.58% [at 6.98 µM]
CCN(CC)c1ccc(C(=C2C=CC(=[N+](CC)CC)C=C2)c2cc(S(=O)(=O)O)ccc2S(=O)(=O)[O-])cc1,Potency,[1],inactive
same,Potency,[2],inactive
same,Potency,[3],inactive
same,Potency,[9],inactive
same,Potency,[5],13.3 µM (active)
same,Potency,[7],inactive
same,Potency,[8],inactive
CCCCCCCCCc1ccc(OCCOCCO)cc1,Potency,[1],20.5 µM (active)
same,Potency,[2],18.3 µM (active)
same,Potency,[3],inactive
same,Potency,[9],inactive
same,Potency,[5],inactive
same,Potency,[10],5.11 µM (active)
CC1OC(=O)C(C)OC1=O (configuration not stated),Potency,[1],inactive
same,Potency,[2],inactive
same,Potency,[3],inactive
same,Potency,[9],inactive
same,Potency,[5],inactive
same,Potency,[6],inactive
same,Potency,[7],inactive
same,Potency,[8],inactive
C[C@H]1C[C@H]2[C@@H]3CCC4=CC(=O)C=C[C@]4(C)[C@@]3(Cl)[C@@H](O)C[C@]2(C)[C@@]1(O)C(=O)CO,Potency,[1],inactive
same,Potency,[2],inactive
same,Potency,[3],inactive
same,Potency,[5],inactive
same,Potency,[6],inactive
same,Potency,[7],inactive
O=C(O)CC(=O)C(=O)O,Potency,[2],inactive
same,Potency,[3],inactive
same,Potency,[9],inactive
same,Potency,[5],inactive
same,Potency,[6],inactive
same,Potency,[7],inactive
same,Potency,[8],inactive
CCCCc1ncc(/C=C(\Cc2cccs2)C(=O)O)n1Cc1ccc(C(=O)O)cc1,Potency,[1],inactive
same,Potency,[2],inactive
same,Potency,[3],inactive
same,Potency,[9],inactive
same,Potency,[5],inactive
same,Potency,[6],inactive
same,Potency,[8],inactive
COC(=O)C1=C(C)NC(COC(N)=O)=C(C(=O)OC(C)C)C1c1cccc(Cl)c1Cl (configuration not stated),Potency,[3],inactive
same,Potency,[9],inactive
same,Potency,[10],inactive
same,Potency,[6],inactive
same,Potency,[7],inactive
same,Potency,[8],inactive
CCOC(=O)C(=O)CCc1ccccc1,Potency,[2],inactive
same,Potency,[3],inactive
same,Potency,[9],inactive
same,Potency,[5],inactive
same,Potency,[6],inactive
same,Potency,[7],inactive
same,Potency,[8],inactive
O=S(=O)(Oc1ccc(Cl)cc1)c1ccccc1,Potency,[1],inactive
same,Potency,[2],inactive
same,Potency,[3],inactive
same,Potency,[9],inactive
same,Potency,[5],inactive
same,Potency,[6],inactive
same,Potency,[7],inactive
CC(=O)OC[C@H]1O[C@@H](n2ncc(=O)[nH]c2=O)[C@H](OC(C)=O)[C@@H]1OC(C)=O,Potency,[1],inactive
same,Potency,[2],inactive
same,Potency,[3],inactive
same,Potency,[9],inactive
same,Potency,[10],1.5 µM (active)
same,Potency,[6],inactive
same,Potency,[7],inactive
CCOc1ccc(O)cc1,Potency,[3],inactive
same,Potency,[5],inactive
same,Potency,[6],inactive
same,Potency,[7],inactive
same,Potency,[8],inactive
CCOC(=O)C(F)(F)F,Potency,[1],inactive
same,Potency,[3],inactive
same,Potency,[9],inactive
same,Potency,[5],inactive
same,Potency,[6],inactive
same,Potency,[7],inactive
same,Potency,[8],inactive
CC(=O)[O][Al],Potency,[1],inactive
same,Potency,[2],inactive
same,Potency,[3],inactive
same,Potency,[9],inactive
same,Potency,[5],inactive
same,Potency,[6],inactive
same,Potency,[7],inactive
CC/C=C\CCOC(=O)CC,Potency,[1],inactive
same,Potency,[2],inactive
same,Potency,[3],inactive
same,Potency,[9],inactive
same,Potency,[5],inactive
same,Potency,[6],inactive
same,Potency,[7],inactive
same,Potency,[8],inactive
O=[N+]([O-])c1cccc(S(=O)(=O)O)c1,Potency,[1],inactive
same,Potency,[2],inactive
same,Potency,[3],inactive
same,Potency,[9],inactive
same,Potency,[5],inactive
same,Potency,[6],inactive
same,Potency,[7],inactive
same,Potency,[8],inactive
COC(C)OC,Potency,[2],inactive
same,Potency,[3],inactive
same,Potency,[9],inactive
same,Potency,[5],inactive
same,Potency,[6],inactive
same,Potency,[7],inactive
same,Potency,[8],inactive
CN(C)CCN(Cc1ccccc1)c1ccccn1,Potency,[1],inactive
same,Potency,[2],inactive
same,Potency,[3],inactive
same,Potency,[9],inactive
same,Potency,[5],inactive
same,Potency,[6],inactive
same,Potency,[8],inactive
NCC(=O)CCC(=O)O,Potency,[1],inactive
same,Potency,[2],inactive
same,Potency,[3],inactive
same,Potency,[5],inactive
same,Potency,[6],inactive
same,Potency,[7],inactive
same,Potency,[8],inactive
